Reference: PubChem BioAssay AID463173 (ICCB-Longwood Screening Facility, Harvard Medical School, 2010)
Hit rate of the full screen: of about 52,000 compounds, about 4,300 (8.3%) were called active. Rule as the data show it: active = survival mostly below about 52% (no sharp cut-off); inactive = mostly above about 56%. This excerpt belongs to a sample that is enriched for actives.

System: DeltatarO mutant
Experiment: growth inhibition of S. aureus wild type versus tarO mutant, primary screen, teichoic acid synthesis inhibitors, RN4220, OD600 (AID 463173)
Settings: OD600, 18 h, stronger effect = lower value, screened at 18.75 µg/mL (by protocol)

Compound	survival
CCOc1ccc(C2C(=O)N(C3CCCCCC3)CC(=O)N2Cc2ccc(F)cc2)cc1OC (stereo not given)	117% (inactive)
O=C(Cn1nc2c(cc1=O)CCCC2)NCc1ccc(Cl)cc1	115% (inactive)
Cc1c(Cl)cccc1NC(=O)C(=O)NCCc1csc(-c2cccc(F)c2)n1	76% (inactive)
O=c1[nH]c2ccc(N=Cc3ccc(F)cc3)cc2[nH]1	73% (inactive)
CCOC(=O)c1cc(NC(=O)c2ccc(F)cc2)c(=O)n2c1oc1ccccc12	54% (inactive)
COC(=O)c1ccc(NC(=O)NC(C)c2c(-n3cccc3)sc(C)c2C)cc1 (stereo not given)	52% (inactive)
O=C(Nc1ccccc1-c1nc2ccccc2s1)c1ccc(F)cc1	81% (inactive)
COc1ccc(NS(=O)(=O)c2ccc3[nH]c(=O)ccc3c2)cc1OC	98% (inactive)
CCc1ccc(CSc2nc(-c3ccccc3F)nc3c2Cc2c(CO)cnc(C)c2O3)cc1	61% (inactive)
Cc1cc(Cl)nc(-c2ccccc2)n1	91% (inactive)
COc1ccc(-c2nnc(Nc3ccc(OC)c(C(N)=O)c3)c3ccccc23)cc1	41% (active)
O=S(=O)(Nc1ccc(F)c(Cl)c1)c1ccc(Br)s1	10% (active)
O=S(=O)(c1ccc(C2CCCCC2)cc1)N1CCN(c2cc(Cl)ccc2Cl)CC1	72% (inactive)
COc1ccc(C(=O)Nc2ccc(-c3nc4ncccc4o3)cc2C)cc1Br	37% (active)
Cc1cc(OC(C)C(=O)N(Cc2ccc(N(C)C)cc2)Cc2ccco2)ccc1Cl (stereo not given)	67% (inactive)
CC1CCN(S(=O)(=O)c2ccc3c(c2)CCN3C(=O)Nc2ccc(Br)cc2F)CC1	74% (inactive)
CCOC(=O)c1ccc2ncc(C(=O)OCC)c(Nc3ccc(C)c(Br)c3)c2c1	39% (active)
CC(C)N(C(=O)Cn1cc(S(=O)(=O)Cc2ccc(C(F)(F)F)cc2)c2ccccc21)C(C)C	54% (inactive)
CC(C)c1noc(-c2ccccc2OCC(=O)Nc2cccc([N+](=O)[O-])c2)n1	62% (inactive)
CCOC(=O)c1c(NC(=O)/C=C/c2ccc(OCC)c(OC)c2)sc2c1CCC2	56% (inactive)
O=C(O)CCc1ccc(-c2ccc(F)cc2)n1CCC(=O)O	103% (inactive)
Cc1nc(C)c(-c2ccc(SCC(=O)Nc3ccc(Br)cc3)nn2)s1	101% (inactive)
COc1cc(N2C(=O)CSC23C(=O)N(C)c2ccccc23)cc(OC)c1OC (stereo not given)	66% (inactive)
CCCN1CCc2nc(N3CCN(CC)CC3)ncc2C1	72% (inactive)
Cc1cccc(-c2nc3c4ccccc4n(Cc4cccc(Cl)c4)c(=O)n3n2)c1	97% (inactive)
COc1cc(OC)cc(-c2nc3nc(C)c(CCC(=O)Nc4cc(C)cc(C)c4)c(C)n3n2)c1	69% (inactive)
Cc1cc(N2CCCCC2)nc2ccc(NC(=O)CCC(=O)N3CCN(c4ccccc4)CC3)cc12	62% (inactive)
CCOc1ccc(S(=O)(=O)N2CCN(c3ccc(Cl)c(Cl)c3)CC2)c2ccccc12	168% (inactive)

Compound	survival
Cc1cccc(C)c1Nc1c(-c2ccccn2)nc2c(C)cccn12	51% (inactive)
Cc1ccc(Cn2c(C(=O)NCc3ccccc3Cl)cc3sccc32)cc1	86% (inactive)
CCOC(=O)c1cnc2c(ccc3ccccc32)c1Nc1ccc(OC)cc1OC	8% (active)
Cc1ccc(CCNC(=O)CCCn2c(=O)c3ccccc3n(CC(=O)Nc3cc(Cl)ccc3C)c2=O)cc1	116% (inactive)
Oc1ccccc1-c1nc(/C=C/c2ccc(F)cc2)nn1-c1ccccc1	26% (active)
CCOC(=O)C1=C(CN2CCN(c3ccc(Cl)cc3)CC2)NC(=O)NC1c1ccc(F)cc1 (stereo not given)	70% (inactive)
CCOC(=O)c1ccc(NC(=O)C2(S(=O)(=O)c3ccc(Cl)cc3)CC2)cc1	75% (inactive)
Cc1ccc(NC(=O)CCn2nc(-c3ccccc3)c3ccccc3c2=O)c(C)c1	52% (active)
CCSc1nnc2c(n1)OC(c1ccc(C)cc1)N(C(C)=O)c1ccccc1-2 (stereo not given)	55% (inactive)
Cc1ccc(OCCSc2nnc(-c3cccs3)o2)cc1	53% (inactive)
CC(C)NC(=O)N1[C@H](c2cccs2)[C@@H](C)C(=O)[C@@H](C)[C@@H]1c1cccs1	51% (inactive)
CC(NCc1ccc2c(c1)n(C)c(=O)n2C)c1ccccc1 (stereo not given)	94% (inactive)
CN(CCCN1C(=O)c2ccccc2C1=O)CCCN1C(=O)c2ccccc2C1=O	93% (inactive)
CCCSc1ncc(Cl)c(C(=O)Nc2sc(C(C)=O)c(C)c2C(=O)OCC)n1	51% (inactive)
Cc1ccc(OC(=O)c2cc(-c3ccc4c(c3)OCCO4)on2)cc1C	-2% (active)
COc1cc(C2c3c(-c4ccccc4O)n[nH]c3C(=O)N2Cc2ccncc2)cc(OC)c1OC (stereo not given)	82% (inactive)
CCOC(=O)c1cnc2c(Cl)cc(Cl)cc2c1Nc1ccccc1OC	57% (inactive)
CCOc1ccccc1NC(=O)NC1(C(=O)NCc2ccco2)CCCCC1	84% (inactive)
CCOC(=O)c1c(NC(=O)c2nc(S(C)(=O)=O)ncc2Cl)sc(C(C)=O)c1C	6% (active)
COc1cc(OC)cc(C(=O)Oc2c(Sc3ccccc3)c(C)nn2C(C)(C)C)c1	43% (active)
Cc1nc(SCCOc2ccccc2F)[nH]c(=O)c1Cc1ccccc1	75% (inactive)
CCOC(=O)C1=C(C)NC(=O)NC1C1CC=CCC1 (stereo not given)	111% (inactive)
CCOc1ccc(-n2c(=O)c3c(C)c(C)sc3n(CC(=O)C(C)(C)C)c2=O)cc1	121% (inactive)
Cc1ccc(N(C(=O)c2ccco2)C(C(=O)NC2CCCC2)c2ccc(N(C)C)cc2)c(C)c1 (stereo not given)	93% (inactive)
CCOc1ccc(-c2cn3c(n2)sc2cc(C(=O)NCCc4ccc(OC)cc4OC)ccc23)cc1	40% (active)
CCN1CCN(c2csc3ccc(C)cc3c2=O)CC1	74% (inactive)
CCCCc1nn2c(=O)cc(COC(=O)c3ccc(NC(=O)C4CCCCC4)cc3)nc2s1	91% (inactive)
